According to article PMC7862700, “An all-to-all approach to the identification of sequence-specific readers for epigenetic DNA modifications on cytosine”:

Assays:
Assay in all cases: DAPPL (digital affinity profiling via proximity ligation, sequencing); 10 mM Tris-HCl pH 7.5, 50 mM NaCl, 1 mM DTT, 4% glycerol, room temperature, 30 min; GST-TFs on glutathione beads, 16-mer random dsDNA library, 0.1% formaldehyde crosslink after washing; high values mean tight binding
FEV = biological target: T1, FEV (Homo sapiens, UniProt Q99581 1-238); details: protein: recombinant; tags: N-terminal GST; dsDNA, one strand shown
T1 sequence: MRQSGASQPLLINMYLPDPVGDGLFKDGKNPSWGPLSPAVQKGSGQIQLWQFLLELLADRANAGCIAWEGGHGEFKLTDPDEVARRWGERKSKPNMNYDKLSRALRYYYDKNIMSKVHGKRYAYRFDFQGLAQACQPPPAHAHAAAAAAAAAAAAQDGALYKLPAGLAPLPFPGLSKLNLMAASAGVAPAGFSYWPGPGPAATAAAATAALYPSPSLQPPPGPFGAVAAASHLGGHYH
Method in brief: (§1)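 Binding signal is given per hexamer as its read frequency for a factor divided by its frequency in the tag-only sample. GST-fused human transcription factors were expressed in yeast, captured on glutathione beads, barcoded with DNA and pooled with that sample, then incubated with 200 nmole of a 16-mer random double-stranded DNA library in Tris/NaCl/DTT/glycerol buffer for 30 min at room temperature. The pools were then washed, crosslinked, proximity-ligated, amplified by PCR and sequenced on an Illumina NextSeq500.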

ETV5 = ETV5 (Homo sapiens, UniProt P41161 1-510); details: protein: recombinant; tags: N-terminal GST; dsDNA, one strand shown
Method in brief: as §1

HSF1 = HSF1 (Homo sapiens, UniProt Q00613 1-529); details: protein: recombinant; tags: N-terminal GST; chain copies: 3; dsDNA, one strand shown
Method in brief: as §1

SPIC = biological target: T2, SPIC (Homo sapiens, UniProt Q8N5J4 1-248); details: protein: recombinant; tags: N-terminal GST; dsDNA, one strand shown
T2 sequence: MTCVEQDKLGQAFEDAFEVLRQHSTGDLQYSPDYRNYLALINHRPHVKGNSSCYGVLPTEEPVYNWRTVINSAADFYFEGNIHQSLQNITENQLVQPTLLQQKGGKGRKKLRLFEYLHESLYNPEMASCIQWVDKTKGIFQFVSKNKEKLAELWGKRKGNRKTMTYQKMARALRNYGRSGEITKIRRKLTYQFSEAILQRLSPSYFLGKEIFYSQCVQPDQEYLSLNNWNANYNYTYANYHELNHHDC
Method in brief: as §1

ELF4 = ELF4 (Homo sapiens, UniProt Q99607 1-663); details: protein: recombinant; tags: N-terminal GST; dsDNA, one strand shown
Method in brief: as §1

ELK4 = biological target: T3, ELK4 (Homo sapiens, UniProt P28324-2 1-405); details: protein: recombinant; tags: N-terminal GST; dsDNA, one strand shown
T3 sequence: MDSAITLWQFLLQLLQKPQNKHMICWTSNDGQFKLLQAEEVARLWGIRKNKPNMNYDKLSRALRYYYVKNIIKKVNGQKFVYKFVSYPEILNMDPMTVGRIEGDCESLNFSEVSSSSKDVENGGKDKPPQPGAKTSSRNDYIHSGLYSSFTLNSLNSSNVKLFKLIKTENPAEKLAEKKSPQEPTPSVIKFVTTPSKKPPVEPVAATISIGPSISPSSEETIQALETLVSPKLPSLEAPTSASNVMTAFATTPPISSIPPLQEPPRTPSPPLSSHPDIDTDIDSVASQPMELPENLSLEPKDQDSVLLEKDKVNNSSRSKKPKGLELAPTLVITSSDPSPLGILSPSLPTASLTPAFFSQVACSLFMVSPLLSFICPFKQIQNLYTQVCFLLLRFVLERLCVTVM
Method in brief: as §1

ETV2 = biological target: T4, ETV2 (Homo sapiens, UniProt O00321 1-342); details: protein: recombinant; tags: N-terminal GST; dsDNA, one strand shown
T4 sequence: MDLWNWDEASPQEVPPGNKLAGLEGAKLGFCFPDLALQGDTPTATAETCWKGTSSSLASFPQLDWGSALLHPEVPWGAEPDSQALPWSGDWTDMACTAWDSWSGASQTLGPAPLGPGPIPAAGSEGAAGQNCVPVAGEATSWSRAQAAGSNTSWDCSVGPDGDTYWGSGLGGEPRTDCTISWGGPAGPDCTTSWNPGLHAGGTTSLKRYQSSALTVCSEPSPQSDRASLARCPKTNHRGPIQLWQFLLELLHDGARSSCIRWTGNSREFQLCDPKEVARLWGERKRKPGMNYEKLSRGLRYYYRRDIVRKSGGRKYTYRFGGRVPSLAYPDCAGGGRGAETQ
Method in brief: as §1

ELF3 = biological target: T5, ELF3 (Homo sapiens, UniProt P78545 1-371); details: protein: recombinant; tags: N-terminal GST; dsDNA, one strand shown
T5 sequence: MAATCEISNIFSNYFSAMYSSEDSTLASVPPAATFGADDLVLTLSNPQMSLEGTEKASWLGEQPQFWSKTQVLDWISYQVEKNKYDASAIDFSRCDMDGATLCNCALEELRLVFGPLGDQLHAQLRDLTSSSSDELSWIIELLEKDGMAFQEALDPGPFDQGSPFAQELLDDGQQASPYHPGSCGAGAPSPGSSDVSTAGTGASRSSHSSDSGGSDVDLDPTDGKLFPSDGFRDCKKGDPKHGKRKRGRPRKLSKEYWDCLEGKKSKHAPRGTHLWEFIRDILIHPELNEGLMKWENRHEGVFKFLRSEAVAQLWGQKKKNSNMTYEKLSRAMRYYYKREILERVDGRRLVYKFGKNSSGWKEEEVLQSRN
Method in brief: as §1

CRX = CRX (Homo sapiens, UniProt O43186 1-299); details: protein: recombinant; tags: N-terminal GST; dsDNA, one strand shown
Method in brief: as §1

ETV1 = ETV1 (Homo sapiens, UniProt P50549 1-477); details: protein: recombinant; tags: N-terminal GST; dsDNA, one strand shown
Method in brief: as §1

Chain of ELF4 (Q99607 whole entry): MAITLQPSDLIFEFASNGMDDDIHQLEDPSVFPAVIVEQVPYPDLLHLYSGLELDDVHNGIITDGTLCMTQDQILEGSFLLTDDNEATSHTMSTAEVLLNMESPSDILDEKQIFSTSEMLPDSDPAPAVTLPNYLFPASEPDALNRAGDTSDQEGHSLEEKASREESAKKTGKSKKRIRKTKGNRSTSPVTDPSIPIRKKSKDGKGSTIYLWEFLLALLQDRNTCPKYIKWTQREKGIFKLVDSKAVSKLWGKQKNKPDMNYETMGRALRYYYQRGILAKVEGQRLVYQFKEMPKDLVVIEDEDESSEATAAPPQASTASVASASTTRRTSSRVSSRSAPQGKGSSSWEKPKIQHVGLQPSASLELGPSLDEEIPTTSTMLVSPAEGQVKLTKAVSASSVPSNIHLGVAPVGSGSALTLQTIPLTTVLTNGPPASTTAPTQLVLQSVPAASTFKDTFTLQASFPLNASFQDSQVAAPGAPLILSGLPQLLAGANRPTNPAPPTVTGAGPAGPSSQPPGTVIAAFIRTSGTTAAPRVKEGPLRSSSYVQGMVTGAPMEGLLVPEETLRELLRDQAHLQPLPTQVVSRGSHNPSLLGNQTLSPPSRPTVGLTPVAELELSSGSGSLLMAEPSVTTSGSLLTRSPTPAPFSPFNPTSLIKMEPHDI
Chain of CRX (O43186 whole entry): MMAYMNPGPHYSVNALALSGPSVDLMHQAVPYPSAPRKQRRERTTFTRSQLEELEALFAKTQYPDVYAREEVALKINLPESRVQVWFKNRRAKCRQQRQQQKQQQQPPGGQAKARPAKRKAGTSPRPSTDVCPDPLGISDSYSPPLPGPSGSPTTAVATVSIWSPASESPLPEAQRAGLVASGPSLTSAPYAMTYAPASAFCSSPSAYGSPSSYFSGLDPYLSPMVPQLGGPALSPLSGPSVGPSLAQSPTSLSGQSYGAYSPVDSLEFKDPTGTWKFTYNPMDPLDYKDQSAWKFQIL
Chain of ETV1 (P50549 whole entry): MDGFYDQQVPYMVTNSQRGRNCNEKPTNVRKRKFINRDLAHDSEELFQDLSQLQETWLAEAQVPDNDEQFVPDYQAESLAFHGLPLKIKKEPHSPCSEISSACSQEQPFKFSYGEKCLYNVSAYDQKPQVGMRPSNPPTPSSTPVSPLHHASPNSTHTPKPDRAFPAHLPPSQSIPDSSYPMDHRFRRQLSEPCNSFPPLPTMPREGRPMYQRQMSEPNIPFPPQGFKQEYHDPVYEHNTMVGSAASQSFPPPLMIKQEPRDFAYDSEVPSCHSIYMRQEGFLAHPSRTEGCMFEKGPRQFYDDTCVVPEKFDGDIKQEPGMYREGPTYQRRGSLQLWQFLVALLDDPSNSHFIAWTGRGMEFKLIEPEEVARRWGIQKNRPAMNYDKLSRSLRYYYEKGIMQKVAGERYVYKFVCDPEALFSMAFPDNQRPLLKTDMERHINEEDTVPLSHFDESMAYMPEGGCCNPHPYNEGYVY
Chain of HSF1 (Q00613 whole entry): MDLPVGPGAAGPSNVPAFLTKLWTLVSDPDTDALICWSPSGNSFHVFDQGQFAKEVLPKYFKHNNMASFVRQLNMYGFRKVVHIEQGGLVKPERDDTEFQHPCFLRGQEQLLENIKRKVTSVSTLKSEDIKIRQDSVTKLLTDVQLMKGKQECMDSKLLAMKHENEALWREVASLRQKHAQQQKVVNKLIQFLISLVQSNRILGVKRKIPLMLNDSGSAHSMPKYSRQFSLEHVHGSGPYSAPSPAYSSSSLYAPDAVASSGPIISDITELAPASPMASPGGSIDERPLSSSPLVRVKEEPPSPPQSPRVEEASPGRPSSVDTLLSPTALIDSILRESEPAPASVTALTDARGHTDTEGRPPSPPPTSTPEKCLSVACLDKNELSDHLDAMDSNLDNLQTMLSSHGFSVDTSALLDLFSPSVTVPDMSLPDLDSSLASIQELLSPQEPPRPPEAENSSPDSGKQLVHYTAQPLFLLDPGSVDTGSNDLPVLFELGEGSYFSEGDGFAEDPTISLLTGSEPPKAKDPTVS
Chain of ETV5 (P41161 whole entry): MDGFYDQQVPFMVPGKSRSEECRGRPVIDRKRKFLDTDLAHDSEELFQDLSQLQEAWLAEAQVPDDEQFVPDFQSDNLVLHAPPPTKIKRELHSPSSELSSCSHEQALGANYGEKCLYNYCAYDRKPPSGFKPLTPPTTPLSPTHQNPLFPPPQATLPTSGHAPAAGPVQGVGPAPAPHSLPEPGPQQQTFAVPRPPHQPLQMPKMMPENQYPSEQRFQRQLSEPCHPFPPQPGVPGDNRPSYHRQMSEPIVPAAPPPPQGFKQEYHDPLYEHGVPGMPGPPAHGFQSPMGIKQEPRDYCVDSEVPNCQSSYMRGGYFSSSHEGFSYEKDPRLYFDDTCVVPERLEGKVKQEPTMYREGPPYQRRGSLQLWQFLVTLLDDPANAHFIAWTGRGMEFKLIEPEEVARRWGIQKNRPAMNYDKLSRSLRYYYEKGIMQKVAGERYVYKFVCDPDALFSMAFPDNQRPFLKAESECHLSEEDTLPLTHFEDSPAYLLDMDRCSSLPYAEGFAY

CTCAAC
binding signal (FEV): 1.32 fold enrichment (6-mer frequency, TF over GST control)
binding signal (ETV5): 1.3 fold enrichment (6-mer frequency, TF over GST control)
binding signal (HSF1): 1.1 fold enrichment (6-mer frequency, TF over GST control)
binding signal (SPIC): 1.36 fold enrichment (6-mer frequency, TF over GST control)
binding signal (ELF4): 1.3 fold enrichment (6-mer frequency, TF over GST control)
binding signal (ELK4): 1.18 fold enrichment (6-mer frequency, TF over GST control)
binding signal (ETV2): 1.29 fold enrichment (6-mer frequency, TF over GST control)
binding signal (ELF3): 1.19 fold enrichment (6-mer frequency, TF over GST control)
binding signal (CRX): 1.13 fold enrichment (6-mer frequency, TF over GST control)
binding signal (ETV1): 1.24 fold enrichment (6-mer frequency, TF over GST control)
